Measurements reported in PubChem BioAssay (NCATS).
Records with an inconclusive call do not appear. A call without a number means that no potency is given here. The source made the active and inactive calls. The call rests on the fitted dose curve; in most records, active means well fitted curve in the direction sought with a large enough effect; inconclusive means small, poorly fitted or top-dose-only effect, or another doubt; inactive means no such curve, though single readings can be large; an effect the other way counts as inactive or inconclusive.

Assays:
[1] = tested on: MKL-2; test: qHTS assay to identify novel small-molecules to repurpose for Merkel cell carcinoma treatment (AID 1296009); details: MCC and control cell lines, CellTiter-Glo viability, 72 h; series mostly up to 46 µM; further: nearly all actives have a fitted effect of over 60% in size
How it was run: (§1)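 Viability readout: ATP luminescence (CellTiter-Glo) after 72 hr drug exposure at 37 degree celsius. Dose-response format was 8 points for NPC and 11 points for MIPE; data normalized to in-plate controls.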

[2] = tested on: WaGa; test: as above; details: MCC and control cell lines, CellTiter-Glo viability, 72 h; series mostly up to 46 µM
How it was run: as §1

[3] = tested on: UISO; test: as above; details: MCC and control cell lines, CellTiter-Glo viability, 72 h; series mostly up to 46 µM
How it was run: as §1

[4] = tested on: Hek293T; test: Primary qHTS to identify gynecologic anti-cancer compounds using libraries of approved drugs and bioactive compounds (AID 1345084); details: Gynecologic cancer cell panel viability, ATPlite luminescence, 48 h, control line for the selectivity index; series mostly up to 57.5 µM; further: nearly all actives have a fitted effect of over 55% in size
How it was run: (§2)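 Cell viability after 48 h drug treatment, ATPlite luminescence readout; five doses.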

[5] = tested on: C33A; test: as above; details: Gynecologic cancer cell panel viability, ATPlite luminescence, 48 h; series mostly up to 57.5 µM
How it was run: as §2

[6] = tested on: Es-2; test: as above; details: Gynecologic cancer cell panel viability, ATPlite luminescence, 48 h; series mostly up to 57.5 µM
How it was run: as §2

[7] = tested on: HeLa; test: as above; details: Gynecologic cancer cell panel viability, ATPlite luminescence, 48 h; series mostly up to 57.5 µM
How it was run: as §2
Potency means the concentration at half of the fitted maximal effect.

Question: `Cn1cncc1[C@@](N)(c1ccc(Cl)cc1)c1ccc2c(c1)c(-c1cccc(Cl)c1)cc(=O)n2C` was tested. Which Potency [1] did it give?
Answer: 3720 nM (active)

Question: And the Potency [2]?
Answer: 935 nM (active)

Question: For `CCOC(=O)C1=C(C)NC2=C(C(=O)CC(C)(C)C2)C1c1ccc(-c2ccccc2)cc1` (stereo unspecified), which Potency [1] is on record?
Answer: 2350 nM (active)

Question: And the Potency [3]?
Answer: inactive

Question: And the Potency [4]?
Answer: 28200 nM (active)

Question: How did the Potency [1] turn out when `CN1CCC(CNc2ccc3ncc(-c4cccc(OC(F)(F)F)c4)n3n2)CC1` was run?
Answer: inactive

Question: What about the Potency [2] of the same compound?
Answer: inactive

Question: What about the Potency [5] of the same compound?
Answer: inactive

Question: What about the Potency [6] of the same compound?
Answer: inactive

Question: What about the Potency [7] of the same compound?
Answer: inactive

Question: What about the Potency [4] of the same compound?
Answer: inactive

Question: Which results are given for `CCCCc1nc2cc(C=CC(=O)NO)ccc2n1CCN(CC)CC`?
Answer: Potency [1]: 526 nM (active); Potency [2]: 372 nM (active)

Question: With `CC1(C)CC(=O)c2c(C(F)(F)F)nn(-c3ccc(C(N)=O)c(NC4CCC(OC(=O)CN)CC4)c3)c2C1` (stereo unspecified) as the compound, how does the Potency [1] read?
Answer: inactive

Question: And the Potency [3]?
Answer: 264 nM (active)

Question: What about the Potency [7] of the same compound?
Answer: inactive
